{"source": "PubChem BioAssay AID624115", "about": "(Johns Hopkins Ion Channel Center, 2012)", "note": "Screen size: about 4,000 compounds; about 350 (8.8%) were called active.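 The calls were made as follows: active = calcium fluorescence ratio at least three times the spread of buffer wells, meaning a non-specific response in parental cells; inactive = the rest.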 These entries were drawn from the full list.", "data": [{"test": "nonspecific Ca2+ signal without MrgX1 expression – cell-based, Fluo-4 calcium flux, duplicate, agonist mode, counter-screen for MrgX1 agonist project, primary screen (AID 624115)", "conditions": "parental HEK293, Fluo-4 calcium fluorescence (FDSS), at 10 µM; stronger effect = higher value", "values": [{"smiles": "c1ccc(-c2[nH]ncc2-c2nc3ccccc3[nH]2)cc1", "fluorescence ratio F(max-min)/F0": "inactive"}, {"smiles": "CN1/C(=C\\C=C2\\N=C(c3ccc(F)cc3)OC2=O)C(C)(C)c2ccccc21", "fluorescence ratio F(max-min)/F0": "inactive"}, {"smiles": "Cc1c(C)c2c(OCC(=O)N[C@@H](C(=O)O)c3ccccc3)cc3c(c2oc1=O)CCC(C)(C)O3", "fluorescence ratio F(max-min)/F0": "inactive"}, {"smiles": "CCOC1CCCCC1NS(=O)(=O)c1ccc(Cl)cc1", "note": "(stereo not given)", "fluorescence ratio F(max-min)/F0": "inactive"}, {"smiles": "CCOC(=O)C1=C(O)CSC1=Nc1cccc(Cl)c1", "fluorescence ratio F(max-min)/F0": "inactive"}, {"smiles": "CCN(CC)c1ccc2oc(=O)c(C)nc2c1", "fluorescence ratio F(max-min)/F0": "inactive"}, {"smiles": "Nc1ccc(Oc2ccc(Cl)cc2)cc1", "fluorescence ratio F(max-min)/F0": "inactive"}, {"smiles": "C=CCOc1cccc(C2C(C(=O)c3ccc(C)o3)=C(O)C(=O)N2c2nnc(C)s2)c1", "note": "(stereo not given)", "fluorescence ratio F(max-min)/F0": "inactive"}, {"smiles": "COc1ccc(Nc2nc(-c3cccnc3)nc3ccccc23)cn1", "fluorescence ratio F(max-min)/F0": "inactive"}, {"smiles": "COc1ccc(S(=O)(=O)N2CCN(C(=O)NC3CCCCC3)CC2)cc1", "fluorescence ratio F(max-min)/F0": "inactive"}, {"smiles": "C=CCNC(=O)c1csc(-c2ccccc2)n1", "fluorescence ratio F(max-min)/F0": "inactive"}, {"smiles": "COc1ccc2c(c1)OC(O)(C(F)(F)C(F)F)CC2=O", "note": "(stereo not given)", "fluorescence ratio F(max-min)/F0": "87.4 (active)"}, {"smiles": "CCCc1nc2c(c(=O)c3ccccc3n2C)c(=O)n1C1CCCCCC1", "fluorescence ratio F(max-min)/F0": "inactive"}, {"smiles": "CCC(C)Sc1nc(C)nc2c1c(=O)n(C)c(=O)n2C", "note": "(stereo not given)", "fluorescence ratio F(max-min)/F0": "inactive"}, {"smiles": "Cc1c(C(=O)N2CCN(c3ccc(F)cc3)CC2)oc2c1C(=O)CCC2", "fluorescence ratio F(max-min)/F0": "inactive"}, {"smiles": "O=C(CSc1ncccn1)NC(=O)NCc1ccccc1", "fluorescence ratio F(max-min)/F0": "inactive"}, {"smiles": "COC(=O)c1c(NC(=O)CN(c2ccc(C)c(C)c2)S(C)(=O)=O)sc2c1CCCC2", "fluorescence ratio F(max-min)/F0": "inactive"}, {"smiles": "O=C(COc1ccc(Cl)cc1)NC(=S)Nc1ccccc1N1CCOCC1", "fluorescence ratio F(max-min)/F0": "inactive"}, {"smiles": "CCOC(=O)C1=C(O)/C(=C/c2cc(C)n(-c3ccccc3)c2C)N=C1C", "fluorescence ratio F(max-min)/F0": "inactive"}, {"smiles": "Fc1ccc2[nH]c3c(N4CCSCC4)ncnc3c2c1", "fluorescence ratio F(max-min)/F0": "51.9 (active)"}, {"smiles": "Cc1ccnc(NC(=O)C(C)N2C(=O)c3ccccc3C2=O)c1", "note": "(stereo not given)", "fluorescence ratio F(max-min)/F0": "inactive"}, {"smiles": "O=C(c1cccs1)C1C(c2ccc(Br)cc2)NC(=S)NC1(O)C(F)(F)F", "note": "(stereo not given)", "fluorescence ratio F(max-min)/F0": "inactive"}, {"smiles": "Cc1ccc2cc(/C=N/Nc3ccc(C(=O)O)cc3)c(Cl)nc2c1", "fluorescence ratio F(max-min)/F0": "inactive"}, {"smiles": "CCc1cc2c(SCC(=O)Nc3ncc(Cl)c(C)c3Cl)ncnc2s1", "fluorescence ratio F(max-min)/F0": "inactive"}, {"smiles": "C(=N\\n1cnnc1)/c1cccnc1", "fluorescence ratio F(max-min)/F0": "inactive"}, {"smiles": "COc1cc(CCC(=O)Nc2ccncc2Cl)cc(OC)c1OC", "fluorescence ratio F(max-min)/F0": "inactive"}, {"smiles": "OCc1ccc(OCCCOc2cccc3cccnc23)cc1", "fluorescence ratio F(max-min)/F0": "inactive"}, {"smiles": "COc1ccc(C(=O)NC(=S)NNC(=O)CCc2ccccc2)cc1", "fluorescence ratio F(max-min)/F0": "101 (active)"}, {"smiles": "CCN(C(=O)CSc1nnc2ccccn12)C1CCS(=O)(=O)C1", "note": "(stereo not given)", "fluorescence ratio F(max-min)/F0": "inactive"}, {"smiles": "O=C(Nc1ccccc1N1CCCCC1)c1ccc2nccnc2c1", "fluorescence ratio F(max-min)/F0": "inactive"}, {"smiles": "O=C(Cc1ccccn1)c1ccc(O)cc1O", "fluorescence ratio F(max-min)/F0": "inactive"}, {"smiles": "CCCc1cc(=S)n2c([nH]c3ccccc32)c1C#N", "fluorescence ratio F(max-min)/F0": "71.7 (active)"}, {"smiles": "COC(=O)c1c(NC(=O)c2c(Cl)cnn2C)sc(C)c1C", "fluorescence ratio F(max-min)/F0": "inactive"}, {"smiles": "O=C(C1CCN(S(=O)(=O)c2cnc[nH]2)CC1)N1CCN(Cc2ccc3c(c2)OCO3)CC1", "fluorescence ratio F(max-min)/F0": "inactive"}, {"smiles": "O=C(CSc1c2c(nc3ccc(Cl)cc13)CCCC2)NCc1ccco1", "fluorescence ratio F(max-min)/F0": "inactive"}, {"smiles": "COc1ccc(Nc2nnc(C)c3ccccc23)cc1", "fluorescence ratio F(max-min)/F0": "inactive"}, {"smiles": "Cc1ccc(C(=O)COC(=O)CCN2C(=O)C3C4CC(C(Br)C4Br)C3C2=O)cc1", "note": "(stereo not given)", "fluorescence ratio F(max-min)/F0": "inactive"}, {"smiles": "Cc1nc(C)c(-c2csc(NCCc3ccccc3)n2)s1", "fluorescence ratio F(max-min)/F0": "51.5 (active)"}, {"smiles": "COc1ccccc1N(CC(=O)N1CCCCC1)S(=O)(=O)c1ccccc1", "fluorescence ratio F(max-min)/F0": "78.4 (active)"}, {"smiles": "CCS(=O)(=O)c1ccc2c(c1)N(S(=O)(=O)c1ccccc1)CC(C(=O)O)O2", "note": "(stereo not given)", "fluorescence ratio F(max-min)/F0": "inactive"}, {"smiles": "O=C1C(=O)N(CC2COc3ccccc3O2)c2ccccc21", "note": "(stereo not given)", "fluorescence ratio F(max-min)/F0": "64.3 (active)"}, {"smiles": "Cc1cccn2c(=O)c(/C=C3\\SC(=S)N(CC(C)C)C3=O)c(NCCCOC(C)C)nc12", "fluorescence ratio F(max-min)/F0": "inactive"}, {"smiles": "Cc1ccc(Nc2nc(-c3ccc(O)cc3O)cs2)nc1", "fluorescence ratio F(max-min)/F0": "inactive"}, {"smiles": "Cc1ccc(S(=O)(=O)N(C)c2nc3ccccc3n3c(C(C)C)nnc23)cc1", "fluorescence ratio F(max-min)/F0": "inactive"}, {"smiles": "O=C(CC(O)(C(F)(F)F)C(F)(F)F)Nc1ccc(Cl)c(Cl)c1", "fluorescence ratio F(max-min)/F0": "45.3 (active)"}, {"smiles": "O=c1c2cc(Br)ccc2nc(-c2cccc(Cl)c2)n1O", "fluorescence ratio F(max-min)/F0": "90.3 (active)"}, {"smiles": "Cc1nc2ccccc2cc1OCc1ccc(F)cc1", "fluorescence ratio F(max-min)/F0": "45.3 (active)"}, {"smiles": "CCOc1ccc(NC(=O)N2CC=C(n3c(=O)[nH]c4ccccc43)CC2)cc1", "fluorescence ratio F(max-min)/F0": "inactive"}, {"smiles": "CCc1nnc(NC(=O)CSc2nc3c(c(=O)n2-c2ccccc2OC)SCC3)s1", "fluorescence ratio F(max-min)/F0": "inactive"}, {"smiles": "CCC1CCCCN1CCNC(=O)c1[nH]c(C)c(C(C)=O)c1C", "note": "(stereo not given)", "fluorescence ratio F(max-min)/F0": "inactive"}, {"smiles": "CCOc1ccc2nc(/N=C/c3nc(-c4ccccc4)oc3O)sc2c1", "fluorescence ratio F(max-min)/F0": "114 (active)"}, {"smiles": "CN(C)CCn1c(=S)[nH]c2ccc(Cl)cc2c1=O", "fluorescence ratio F(max-min)/F0": "inactive"}, {"smiles": "CCCCC(=O)NNC(=S)NC(=O)C(c1ccccc1)c1ccccc1", "fluorescence ratio F(max-min)/F0": "inactive"}, {"smiles": "Cc1ccc(N/C(N)=N/c2nc(C(F)(F)F)cc(C(F)(F)F)n2)cc1", "fluorescence ratio F(max-min)/F0": "inactive"}, {"smiles": "COc1ccc(Cc2nc(-c3ccccn3)no2)cc1OC", "fluorescence ratio F(max-min)/F0": "inactive"}]}]}
